Screening data as filed in PubChem.
Shown is part of a subset that was picked to be rich in hits.
C diff growth = C. difficile growth inhibitors, primary screen, HTS; Clostridium difficile clinical isolate growth, OD600, 24 h; stronger effect = lower value; growth activity, negative = inhibition, % at 16 µg/mL (by protocol); 0.25% of 86,000 active; AID 1259249, 2017;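 active = mean growth activity at or below -80% and every replicate also at or below -80%; inconclusive = mean at or below -80% but some replicate above -80%; inactive = mean growth activity above -80%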;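 also: 0% = DMSO wells and -100% = levofloxacin 16 µg/mL wells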
T cruzi growth-1 = T. cruzi intracellular proliferation inhibitors, primary screen, cell-based, beta-gal Tulahuen parasites, NIH3T3 host, luminescence; 5.9% of 77,000 active; AID 624255, 2012; inhibition, % at 8.34 µM; T. cruzi beta-gal in NIH3T3, GalScreen luminescence, 90 h;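 active = mean inhibition above about 93%, with at least 55% of replicates each passing it, limit read from the data, passing the limit was not always enough; inconclusive = only one of those two conditions holds; inactive = neither condition holds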
T cruzi growth-2 = T. cruzi intracellular proliferation inhibitors, confirmation, cell-based, NIH3T3 host, beta-gal parasite, luminescence, cherry-pick; shares compounds with T cruzi growth-1; T. cruzi beta-gal in NIH3T3, GalScreen luminescence, 90 h; inhibition, % at 8.35 µM; 72% of 5,600 active; AID 651739, 2012;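 active = mean replicate inhibition above about 95% and at least 55% of replicates individually reaching it, limit read from the data; inconclusive = only one of the two criteria is met; inactive = neither criterion is met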
T cruzi growth-3 = inhibitors of intracellular T. cruzi replication, confirmation, NIH3T3 host cells, beta-gal parasites, cherry-pick, set 2. shares compounds with T cruzi growth-1. T. cruzi beta-gal in NIH3T3, GalScreen luminescence, 90 h. inhibition, % at 2.09 µM. 21% of 5,600 active. AID 651740, 2012;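 active = mean inhibition above about 95%, with at least 55% of replicates also reaching it, limit read from the data; inconclusive = meets just one of the two conditions; inactive = meets neither condition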;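 also: plate controls were neutral control median for no effect and positive control median for full effect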
3T3 cytotox = cytotoxicity in mouse NIH/3T3 fibroblasts, confirmation, cytotoxicity control for T. cruzi proliferation inhibitor project, cell-based, cherry-pick, single point. cytotoxicity (signal decrease), % at 8.35 µM. shares compounds with T cruzi growth-1. 14% of 5,600 active. NIH/3T3 viability, CellTiter-Glo ATP luminescence, 90 h;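 active = mean signal decrease across replicates above about 35% based on untreated-well scatter, with enough replicates individually passing, limit read from the data; inconclusive = no rule stated though some were filed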;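 also: 0% = median of neutral control wells and 100% = median of positive control wells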
NIH3T3 tox 2 = NIH/3T3 fibroblast cytotoxicity, confirmation, cytotoxicity control, cell-based, cherry-pick, single point, set 2 | NIH/3T3 viability, CellTiter-Glo ATP luminescence, 90 h | inhibition, % at 24.9 µM | shares compounds with T cruzi growth-1 | 56% of 5,600 active;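 active = mean loss of cell viability signal at or above a set limit, and enough replicates individually reaching it; inconclusive = meets only the mean limit or only the replicate share; inactive = meets neither condition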;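 also: 0% = median of neutral control wells and 100% = median of positive control wells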
* marks the source's active call; other numbers are inactive results; ? = inconclusive; . = no result given.

SMILES	C diff growth	T cruzi growth-1	T cruzi growth-2	T cruzi growth-3	3T3 cytotox	NIH3T3 tox 2
O=S(=O)(c1ccccc1)N1CC[C@H]2[C@H](CO)Nc3ccc(-c4ccccc4F)cc3[C@H]21	70.6	101.7*	101.5*	68.7	59.3*	67.3*
CN(C)CC(=O)N1[C@H](CO)[C@H](c2ccc(C#CC3CCCC3)cc2)[C@@H]1C#N	5.6	95.9*	101.5*	107.2*	12.3	8.7
C[C@H](CO)N1C[C@H](C)[C@@H](CN(C)C(=O)C2CCCCC2)Oc2ncc(C#Cc3cccc(F)c3)cc2C1=O	.	117.3*	103.9*	63.8	9.5	76.9*
C[C@@H]1CN([C@@H](C)CO)C(=O)c2cccc(NS(=O)(=O)c3ccccc3)c2O[C@H]1CN(C)CC1CC1	2.5	8.7	.	.	.	.
CCCNC(=O)[C@H]1[C@H](CO)[C@H]2Cn3c(ccc(-c4ccncc4)c3=O)[C@@H]1N2Cc1ccccc1F	0.9	14.2	.	.	.	.
CNC(=O)C[C@@H]1CC[C@@H]2[C@H](COc3ccc(NC(=O)c4ccccc4Cl)cc3C(=O)N2C)O1	-2.7	-16.4	.	.	.	.
CC(C)CC#Cc1ccc2c(c1)O[C@H](CN(C)Cc1ccc(F)cc1)[C@H](C)CN([C@H](C)CO)S2(=O)=O	15.1	66.2	.	.	.	.
O=C(CN1CCOCC1)N[C@@H]1CC[C@H](CCNC(=O)Nc2cc(F)ccc2F)O[C@H]1CO	.	-18.9	.	.	.	.
C[C@H](CO)N1C[C@H](C)[C@@H](CN(C)Cc2ccc(-c3ccccc3)cc2)Oc2ccc(NS(C)(=O)=O)cc2CC1=O	44.8	117.8*	112.1*	?	26.2	105.4*
C[C@@H]1CCCCO[C@H](CN(C)Cc2ccc(Cl)c(Cl)c2)[C@H](C)CN([C@@H](C)CO)C(=O)c2cc(NC(=O)Nc3ccccc3)ccc2O1	7.8	76.1	.	.	.	.
O=C(C[C@H]1CC[C@@H]2[C@H](COC[C@@H](O)CN2C(=O)Nc2ccc(F)cc2)O1)NCC1CC1	0.8	.	.	.	.	.
Cc1ccccc1S(=O)(=O)N1[C@H](CO)[C@@H](c2ccc(C#CC3CC3)cc2)[C@@H]1C#N	4.7	88.6	.	.	.	.
C[C@@H]1CN([C@@H](C)CO)C(=O)c2cccc(NC(=O)Nc3ccc(C(F)(F)F)cc3)c2O[C@@H]1CN(C)Cc1ccc2c(c1)OCO2	.	?	104.5*	12.7	-6.9	104.2*
CCCN(C)C[C@@H]1OCCCC[C@H](C)Oc2ccc(NS(C)(=O)=O)cc2C(=O)N([C@@H](C)CO)C[C@H]1C	-4.6	?	54.7	40.4	2.5	-8.9
C=CC(COC(C)=O)NS(=O)(=O)c1ccc(Br)cc1 (stereo not given)	-7.0	.	.	.	.	.
C[C@H](CO)N1C[C@H](C)[C@@H](CN(C)Cc2ccc(Oc3ccccc3)cc2)Oc2c(NC(=O)NC3CCCCC3)cccc2C1=O	4.1	?	108.4*	88.5	-13.6	105.6*
C[C@@H]1CCCCO[C@@H](CN(C)S(=O)(=O)c2ccc(Cl)cc2)[C@H](C)CN([C@H](C)CO)C(=O)c2cc(NC(=O)Cc3ccccc3)ccc2O1	1.9	115.7*	105.0*	102.8*	-28.0	18.0
COc1ccccc1S(=O)(=O)N(C)C[C@H]1OCc2ccccc2-c2c(n(C)c3ccccc23)C(=O)N([C@H](C)CO)C[C@@H]1C	7.5	77.2	.	.	.	.
COc1ccccc1-c1cnc2c(c1)C(=O)N([C@H](C)CO)C[C@H](C)[C@H](CN(C)Cc1ccc(C(=O)O)cc1)O2	2.8	57.9	.	.	.	.
Cc1ccccc1S(=O)(=O)N1CC[C@@H]2[C@H]1c1cc(-c3ccc(F)cc3)ccc1N[C@@H]2CO	8.5	39.0	.	.	.	.
CCC(=O)N1CCCCN2[C@H](CO)[C@@H](c3ccc(-c4cccnc4)cc3)[C@@H]2C1	-8.5	59.7	.	.	.	.
C[C@@H]1CN([C@@H](C)CO)C(=O)Cc2cc(NS(=O)(=O)c3cccs3)ccc2O[C@@H]1CN(C)C(=O)Nc1ccc2c(c1)OCO2	-6.9	-3.0	.	.	.	.
